# Assay results as given in article PMC4336329 (PLoS ONE, 2015).
# Out of some 310,000 compounds screened, about 14,000 (4.5%) showed an effect of 50% or more. Effects have a minus sign here. The full list was thinned out, with strong results kept by preference.
# Molecular target: human ether-à-go-go-related gene (hERG) potassium channel (human, UniProt Q12809)
# Assay: primary screen, population patch clamp on CHO cells stably expressing hERG; higher = less effect of the substance
# 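Also: peak tail current of the secondary pulse compared with the same well before compound.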
# Chain of human ether-à-go-go-related gene (hERG) potassium channel (Q12809 whole entry, looked up): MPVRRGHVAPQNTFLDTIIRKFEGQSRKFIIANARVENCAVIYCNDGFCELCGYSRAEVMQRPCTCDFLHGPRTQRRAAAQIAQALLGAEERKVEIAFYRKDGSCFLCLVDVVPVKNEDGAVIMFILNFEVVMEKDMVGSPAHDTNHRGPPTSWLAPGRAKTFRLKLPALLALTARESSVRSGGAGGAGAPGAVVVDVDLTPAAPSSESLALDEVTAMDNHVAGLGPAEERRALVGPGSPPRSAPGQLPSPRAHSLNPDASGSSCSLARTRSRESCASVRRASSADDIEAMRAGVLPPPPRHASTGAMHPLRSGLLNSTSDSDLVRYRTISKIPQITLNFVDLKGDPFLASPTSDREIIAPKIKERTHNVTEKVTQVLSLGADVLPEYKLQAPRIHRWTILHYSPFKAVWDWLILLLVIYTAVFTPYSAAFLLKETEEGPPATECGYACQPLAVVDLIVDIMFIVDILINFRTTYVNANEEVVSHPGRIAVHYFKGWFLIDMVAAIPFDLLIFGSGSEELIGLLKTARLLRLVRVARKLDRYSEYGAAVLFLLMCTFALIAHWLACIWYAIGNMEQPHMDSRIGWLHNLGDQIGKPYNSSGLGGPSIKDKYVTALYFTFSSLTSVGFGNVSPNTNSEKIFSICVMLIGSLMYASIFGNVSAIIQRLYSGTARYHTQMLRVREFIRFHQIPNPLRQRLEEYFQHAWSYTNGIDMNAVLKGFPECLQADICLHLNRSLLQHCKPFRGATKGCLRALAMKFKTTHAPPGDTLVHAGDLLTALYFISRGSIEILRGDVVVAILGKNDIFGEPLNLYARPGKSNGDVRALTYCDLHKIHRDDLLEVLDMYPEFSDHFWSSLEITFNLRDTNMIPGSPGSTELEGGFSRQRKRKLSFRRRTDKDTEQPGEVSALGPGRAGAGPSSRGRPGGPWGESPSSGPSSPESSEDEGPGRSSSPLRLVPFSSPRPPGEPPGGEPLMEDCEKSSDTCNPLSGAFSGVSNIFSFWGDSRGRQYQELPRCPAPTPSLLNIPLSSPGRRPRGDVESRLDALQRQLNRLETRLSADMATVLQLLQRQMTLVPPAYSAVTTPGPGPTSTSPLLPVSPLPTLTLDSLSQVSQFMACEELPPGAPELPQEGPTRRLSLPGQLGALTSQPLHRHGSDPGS
row,Compound,"hERG current change (%, negative = inhibition) at 10uM"
1,CSc1ccccc1NC(=O)CN(C)C(=O)C1CCN(C(=O)Nc2ccccc2)CC1,-11.4%
2,CSc1ccc(C(=O)C2CCCN(C(=O)c3cc(C)n(C)n3)C2)cc1 (centres unmarked),-7.88%
3,CSCCC(NC(=O)COc1ccccc1)C(=O)Nc1ccc(C)cc1 (centres unmarked),-3.07%
4,CCOCCCN(C(=O)c1snc(C(N)=O)c1N)C(C(=O)NC(C)(C)C)c1ccc(Cl)cc1 (centres unmarked),-33.1%
5,COCCn1c(SCc2cc(=O)n3cc(C)ccc3n2)nc2ccccc2c1=O,13.7%
6,CC(C)C1CC(CCNCc2ccc(N(C)C)cc2)(c2ccccc2)CCO1 (centres unmarked),-24.6%
7,Cc1ccc(Cl)cc1NC(=O)CN1CCN(S(=O)(=O)N2CCOCC2)CC1,-64.3%
8,Cc1nc2ccccc2n1C1CCN(CC(=O)NCc2ccc(F)cc2)CC1,-58%
9,C=CCn1c(SCC(=O)Nc2ccc3c(c2)OCCO3)nnc1-c1ccco1,-63.3%
10,Cc1ccc(/C=N/NS(=O)(=O)c2ccc([N+](=O)[O-])cc2)o1,26.4%
11,CC(=O)N1CCC(=NNc2ccc(S(=O)(=O)N3CCOCC3)cc2[N+](=O)[O-])CC1,-18.2%
12,Cc1ccccc1C(=O)NC1CC2CCCC(C1)N2Cc1ccccc1 (centres unmarked),-25%
13,CCCOc1ccc(C(=O)N2CCN(c3ccc(NC(=O)CC)cc3Cl)CC2)cc1,-77%
14,C[C@H](NC(=O)c1nc[nH]c1C(=O)N[C@@H](Cc1ccccc1)C(=O)OCc1ccccc1)C(=O)OCc1ccccc1,8.42%
15,COc1ccc(S(=O)(=O)N2CCCC2C(=O)NCc2ccccc2Cl)cc1 (centres unmarked),-12.4%
16,CCOc1ccc(/C=C/c2[nH]c(=O)[nH]c(=O)c2[N+](=O)[O-])cc1,8.01%
17,CCN(CC)C(=O)C1CCN(Cc2cccc(OCc3ccccc3)c2)CC1.O=C(O)C(=O)O,-39.6%
18,CCOC(=O)Nc1ccc(S(=O)(=O)Nc2cc(C)on2)cc1,6.84%
19,c1ccc(-c2ccc(SCc3cccnc3)nn2)nc1,8.9%

row,Compound,"hERG current change (%, negative = inhibition) at 10uM"
1,CC(C)NCc1cc(Br)ccc1OCc1ccccc1.Cl,-61.8%
2,COc1ccc(NC(=O)CN(C)S(=O)(=O)c2cccc3nsnc23)cc1,-21.9%
3,COc1ccccc1CNCCc1ccc(F)cc1.O=C(O)C(=O)O,-33.8%
4,CN(C)CCN(C(=O)c1ccc2c(c1)CCCC2)c1nc2c(F)cccc2s1.Cl,-14.6%
5,Cc1ccc(S(=O)(=O)[N-]c2nc3ccccc3nc2-n2cc[n+](Cc3ccccc3)c2)cc1,11%
6,Cc1ccc(S(=O)(=O)N(C)CC(=O)NCCCn2ccnc2)cc1,9.92%
7,COC(=O)C1=C(N)Oc2cc(C)n(C)c(=O)c2C1c1ccc(Cl)cc1 (centres unmarked),6.7%
8,Cc1nc2ccccc2n1Cc1ccc(Cl)cc1,-2.56%
9,CC1CCC(NC(=O)CN2CCC(n3nnc4cc(F)ccc43)CC2)CC1 (centres unmarked),-58.4%
10,CCc1nc(N2CCN(S(=O)(=O)c3ccc(Br)cc3)CC2)c2c(C)c(C)sc2n1,-32%
11,O=C(Cc1ccccc1)N/N=C/c1ccc(OCC(=O)Nc2ccccc2)cc1,-14.2%
12,Cc1cc(C)c(S(=O)(=O)N2CCN(C(=O)CCn3nc(C)c(C)c3C)CC2)c(C)c1,-35.8%
13,Br.N=c1n(CC(=O)c2ccc(Br)s2)c2ccccc2n1Cc1ccccc1,-61.7%
14,COc1cccc(CC2(CO)CCCN(Cc3cn[nH]c3-c3ccccc3)C2)c1 (centres unmarked),-49.9%
15,O=C(Nc1nccs1)C1CCCN(S(=O)(=O)c2cccc3cccnc23)C1 (centres unmarked),-3.72%
16,N#CCCn1cc(C(=O)Nc2ccccc2Cl)c(-c2ccc([N+](=O)[O-])cc2)n1,-64.4%
17,COc1ccccc1C1c2ccc3ccccc3c2Oc2ncn(CCCO)c(=N)c21 (centres unmarked),-66.6%
18,O=C1c2ccc([N+](=O)[O-])cc2C(=O)N1c1ccc([N+](=O)[O-])cn1,14.5%
19,CCCn1c(=N)n(CC(=O)c2cccs2)c2ccccc21,-22%

row,Compound,"hERG current change (%, negative = inhibition) at 10uM"
1,COc1ccc(/C(C)=N/Nc2ccc(F)cc2F)c(O)c1,6.58%
2,Cn1cc(CN2CCCC(C(=O)Nc3ccc(-c4cccc(F)c4)cc3)C2)cn1 (centres unmarked),-43.9%
3,COc1ccc(C2C(C(=O)O)CCC(=O)N2c2ccc(C)cc2)cc1OC (centres unmarked),-10.6%
4,COc1cc(CN2CCN(Cc3ccc(C)cc3)C(CCO)C2)cc(OC)c1O (centres unmarked),-51.6%
5,CCc1ccccc1OCC(=O)Nc1cc(S(=O)(=O)N(CC)CC)ccc1N1CCOCC1,-7.83%
6,COc1ccc(C(=O)O)cc1S(=O)(=O)Nc1cccc(C)c1,-18.9%
7,CN(C)C(=O)COC(=O)c1ccccc1NC(=O)c1ccco1,-15.7%
8,CN1C[C@H](CO)C=C2c3cccc4[nH]cc(c34)C[C@H]21,4.32%
9,O=[N+]([O-])c1ccc(Cl)cc1NCCCN1CCOCC1,0.725%
10,Cc1ccc(S(=O)(=O)c2cnc3cc(C)nn3c2N)cc1,0.694%
11,Cc1ccccc1CN1CCC(n2nccc2NC(=O)CCCc2ccccc2)CC1,-49.3%
12,COc1cccc(NC(=O)CN(C)C(=O)Cc2c(C)nc3ccccc3c2C)c1,-62.8%
13,CC(=O)c1cccc(N(CC(=O)Nc2cc(C)cc(C)c2)S(C)(=O)=O)c1,13.3%
14,Cc1oc(-c2cccc(C(F)(F)F)c2)nc1CN1CCC[C@H]1CO,-35%
15,Cc1ccc(Cn2cc(C(=O)NN)c(=O)c3ccc(F)cc32)cc1,-51.6%
16,CCOc1ccccc1N1CCN(C(=O)c2csc(C)c2CC)CC1,-8.41%
17,CN(C)c1ccc(C(=S)N2CCCCCC2)cc1,-5.79%
18,Cc1ccc(C)c(-c2nnc(NC(=O)Cc3ccccc3)o2)c1,16.1%
